Reference: PubChem BioAssay AID1962 (The Scripps Research Institute Molecular Screening Center, 2009)
In all, about 300,000 compounds went through this assay and about 2,500 (0.83%) were called active. The sample as a whole holds a higher share of actives than the screen did. Unmarked numbers belong to inactive results.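 The calls were made as follows: active = inhibition above the mean of all tested compounds plus 3 SD, set per screening campaign (cut at about 24% in these data); inactive = the rest.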

Test system: tRNA 2'-phosphotransferase TPT1 (Candida albicans SC5314)
Assay: Candida albicans TPT1 enzyme inhibitors, primary screen, biochemical, fluorescence polarization (AID 1962);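 also: plate controls were DMSO alone for no effect and ferristatin control at 100 nM for full effect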
Conditions: recombinant caTPT1, FP RNA substrate dephosphorylation; at 5 µM; active compounds read high

Row | Compound | inhibition
1 | CCN(CC)C(=O)CSC(Nc1cccc(F)c1)=C(C#N)C#N | 62.4% (active)
2 | O=C(O)CCC(=O)NCc1ccc(C(=O)O)cc1 | -6.54%
3 | COc1cc(/C=C2/SC(=S)N(Cc3ccccc3)C2=O)cc(OC)c1O | 89.8% (active)
4 | Cc1nc2ccccc2cc1C(=O)N/N=C/c1ccc([N+](=O)[O-])cc1 | 1.45%
5 | COc1ccc(NC(=O)c2sccc2SCC#N)cc1 | -1.53%
6 | CC(N=Cc1nc(-c2ccccc2)oc1O)c1ccccc1 (stereo not given) | 2.4%
7 | CCN1/C(=C\c2ccc3ccccc3[n+]2CC)Sc2cc(C)ccc21 | 68.7% (active)
8 | COc1ccc(N2CCN(C(=O)/C(C#N)=C/c3ccccc3)CC2)cc1 | 19.5%
9 | CCOC(=O)c1sc(=NC(=O)c2ccc(Br)cc2)n(C)c1C | -2.11%
10 | O=C(NC(Cc1ccc(O)cc1)C(=O)O)/C(=C/c1ccccc1)NC(=O)c1ccccc1 (stereo not given) | -2.71%
11 | O=C(Nc1ccc(Cl)c(Cl)c1)N1CC=C(c2ccccc2)CC1 | -0.49%
12 | COc1ccc(C(=O)NC2CC2)cc1OC1CCN(Cc2ccc(SC)cc2)CC1 | -0.85%
13 | CCOC(=O)CNC(=O)/C(=C\c1ccc(F)cc1)NC(=O)c1ccccc1 | -8.38%
14 | COc1ccc(CNC(=O)CCN2C(=O)c3ccccc3C2=O)cc1 | -3.69%
15 | Cn1c(-c2ccc(C(F)(F)F)cc2)cc2onc(-c3ccccc3)c2c1=O | 1.56%
16 | CN1CCN(CCC(=O)N/N=C/C=C2\N(C)c3ccccc3C2(C)C)CC1 | 11.7%
17 | CC1CCN(C(=O)c2ccc3c(c2)NC(=O)CN3)CC1 | 147% (active)
18 | CCOc1ccc(/C=C/C(=O)N(CC)CC(=O)NCc2cccs2)cc1OC | -3.86%
19 | COc1cc2c(cc1O)[C@H](Cc1ccc(Oc3cc(C[C@@H]4NCCc5cc(OC)c(O)cc54)ccc3O)cc1)NCC2 | 30% (active)
20 | COc1ccc(Cc2nc(-c3ccccn3)no2)cc1OC | 48.4% (active)
21 | O=C(C1CCCO1)N1CCN(C(=S)NC2CC2)CC1 (stereo not given) | -3.35%
22 | Cc1cc(/C=C2/SC(=O)N(CC(=O)N3CCCC3)C2=O)ccc1N1CCOCC1 | 38.1% (active)
23 | COc1ccc(NC(=O)CN(C)C(=O)c2ccc(COc3ccccc3)o2)cc1 | 1.15%

Row | Compound | inhibition
24 | Cc1ccc(SCc2c(C(=O)N/N=C/c3cccnc3)nnn2-c2nonc2N)cc1 | 0.4%
25 | COCCCn1c(SCc2cccc(OC)c2)nc2cc(OC)c(OC)cc2c1=N | -1.89%
26 | COc1ccc(CCOC(=O)CNC(=O)c2ccc(Cl)cc2Cl)cc1 | -0.14%
27 | Fc1cc(F)c2nc(Nc3nc4c(F)cccc4s3)sc2c1 | -0.65%
28 | O=C(CNc1ccc(F)cc1F)NC(=O)NCc1ccco1 | -0.97%
29 | CCCC1C(=O)N2C(N(C)C)=Nc3ccc(C)cc3N2C1=O (stereo not given) | 2.58%
30 | COc1ccc(-c2cc3nc(C)c(CCC(=O)NC(C)CCc4ccco4)c(C)n3n2)c(OC)c1 (stereo not given) | 0.65%
31 | Cc1cc(-c2ccc(S(=O)(=O)N3CCc4ccccc4C3)s2)on1 | -0.99%
32 | COc1ccc2ccccc2c1CNc1nnnn1C | -1.06%
33 | COc1ccc2cc(C(=O)C3CCCN(C(=O)c4sc(C)nc4C)C3)ccc2c1 (stereo not given) | -0.57%
34 | CCSC(C)CC1C/C(=N/O)c2c(C)noc2C1 (stereo not given) | -7.78%
35 | COc1ccccc1CC(=O)NCCc1c[nH]c2ccccc12 | -1.76%
36 | CCN(CC)C(=O)C(=O)Nc1cccc(Br)c1 | -2.63%
37 | Cc1ccc(Cc2nnc(SCC(=O)Nc3ccccc3C)[nH]c2=O)cc1 | 1.69%
38 | COc1ccc(Cn2c(=O)cc(C)[nH]c2=S)cc1 | -2.44%
39 | Cc1ccc(-n2c(O)c(C=Nc3ccc(S(=O)(=O)Nc4ncccn4)cc3)c3ccccc3c2=O)cc1C | 1.02%
40 | CN1CCCN(C(=O)C2CCCCC2)CC1 | 1.49%
41 | CCOC(=O)/C(C#N)=C/c1ccc(N2CCCCC2)cc1 | 116% (active)
42 | O=S(=O)(Nc1ccccc1)c1ccc(NS(=O)(=O)c2cccs2)cc1 | 3.09%
43 | CCC(c1nnnn1Cc1ccccc1)N(Cc1cc2cc(OC)ccc2[nH]c1=O)CC1CCCO1 (stereo not given) | -1.86%
44 | CC(=O)Oc1ccc(N(C(C)=O)S(=O)(=O)c2ccc3ccccc3c2)cc1Br | -2.05%
45 | CN(C)c1ccc(/C=C2\NC(=S)N(Cc3ccccc3)C2=O)cc1 | 196% (active)
46 | CC(C)(C)C1C/C(=C/c2ccco2)C(=O)/C(=C/c2ccco2)C1 (stereo not given) | 71.8% (active)

Row | Compound | inhibition
47 | CC1=CC2=NC(=O)/C(=C/c3coc4ccccc4c3=O)C(=N)N2O1 | 34.6% (active)
48 | COc1ccc(-c2nn(-c3ccccc3)cc2/C=C2/SC(=S)N(CCCC(=O)O)C2=O)c(C)c1 | 1.54%
49 | CC(=O)c1ccc(N2C(=NC(=O)C(C)C)SC3CS(=O)(=O)CC32)cc1 (stereo not given) | -0.98%
50 | COc1ccc(Nc2ccc([N+](=O)[O-])cn2)cn1 | -14.7%
51 | O=C(CN1C(=O)NC(Cc2ccccc2)(Cc2ccccc2)C1=O)NCC1CCCCC1 | 0.35%
52 | COc1ccc(/C=N/NC(=O)c2cc(-c3cccc(C)c3)nc3ccccc23)cc1O | -4.75%
53 | O=C(CN1C(=O)NC2(CCCCC2)C1=O)NCCc1c[nH]c2ccccc12 | -3.99%
54 | CCOC(=O)[C@H]1[C@H]2COc3ccc(OC)cc3[C@@H]2N2C(=O)c3ccc(F)cc3NC(=O)[C@@]12C | 0.85%
55 | Cc1cnc(C(=O)N2CCCC(C(=O)c3ccc(C(F)(F)F)cc3)C2)cn1 (stereo not given) | -2.98%
56 | CCc1ccnc(NS(=O)(=O)c2ccc3c(c2)OCCO3)c1 | -1.71%
57 | NC1=NC(=O)C(Cc2cccc(Cl)c2)S1 (stereo not given) | -2.15%
58 | COc1ccccc1C1CC(=O)n2c(nc(-c3ccccc3)c2-c2ccccc2)S1 (stereo not given) | -2.44%
59 | O=C(NNc1c2ccccc2nc2ccccc12)c1cc2ccccc2cc1O | 25.8% (active)
60 | CC(C)(C)C(=O)Nc1ccc(C(=O)N/N=C/c2ccccc2OC(=O)c2ccc(Cl)cc2Cl)cc1 | -2.72%
61 | NC(=O)c1c(NC(=O)c2ccccc2)sc2c1CCCC2 | 1.25%
62 | N#CC1=C(N)Oc2c(sc3ccccc23)C1c1ccco1 (stereo not given) | 100% (active)
63 | Cc1ccc(N=C2NC(=O)/C(=C/C=C/c3ccco3)S2)cc1C | 25.4% (active)
64 | C#CCOc1ccc(/C=C2/C(=O)NN(c3ccccc3)C2=O)cc1OC | 0.28%
65 | CCOc1ccc(N=Cc2c(O)n(-c3cccc(C)n3)c(=O)c3ccccc23)cc1 | 1.89%
66 | CCc1cccc(C)c1N(C(=O)Cn1c(CO)nc2ccccc21)C(C)COC (stereo not given) | -1.41%
67 | CCC1CCCCN1C(=S)Nc1ccc(C(C)=O)cc1 (stereo not given) | -0.24%
68 | Oc1ccc(/C=N/Nc2nc(-c3ccccc3F)nc3ccccc23)c(O)c1 | 24.8% (active)
69 | CCOC(=O)c1c(CC(C)C)csc1/N=C/C1=C(O)CCCC1=O | 98.3% (active)

Row | Compound | inhibition
70 | CCOc1cc(NC(=O)c2ccccc2C(=O)O)c(OCC)cc1NC(=O)c1ccccc1F | 2.36%
71 | CC(=O)N1CCN(C(=O)c2cc(-c3ccc(C)o3)nc3ccccc23)CC1 | -4.79%
72 | CCCCn1c(=O)c(C(C)=O)c(O)c2ccccc21 | 3.63%
73 | COc1cc(C(=O)N2CCN(C)CC2)cc(OC)c1OC | 1.91%
74 | COc1cc(/C=N\Nc2ccc([N+](=O)[O-])cn2)ccc1OCC(=O)O | 1.83%
75 | COc1ccccc1C(=O)NNC(=O)CCN1C(=O)/C(=C\c2ccccc2)SC1=S | -5.63%
76 | COc1ccc(CCNC(=S)N2CCN(S(=O)(=O)c3ccc(F)cc3)CC2)cc1 | -2.45%
77 | O=C(CC12CC3CC(CC(C3)C1)C2)Nc1ccc2c(c1)COC2=O | -3.75%
78 | O=C(O)c1ccc(/C=C2\SC(=S)N(NC(=O)c3ccc(Br)cc3)C2=O)cc1 | 5.29%
79 | O=C(CC1CCCCC1)NCc1ccccc1 | -1.14%
80 | O=C(NCCCCCCNC(=O)NCc1ccco1)NCc1ccco1 | -3.7%
81 | O=C(NCCCN1CCOCC1)c1cnn2c(-c3ccccc3)cc(-c3ccccc3)nc12 | -0.23%
82 | O=C(N/N=C/c1ccccn1)c1cccnc1 | -1.95%
83 | Cc1ccc(Cl)c(NC(=O)CN(C)CC(=O)Nc2ccc(F)c(F)c2F)c1Cl | 2.01%
84 | Cc1ccc(Nc2ccc(C(N)=O)cc2[N+](=O)[O-])cc1 | -0.98%
85 | NC1=C([N+](=O)[O-])C(c2ccccc2)C2=C(CCCC2=O)O1 (stereo not given) | 2.19%
86 | Cc1ccc(Oc2nc3ccccc3n3c(C)nnc23)cc1 | -2.63%
87 | O=C(Cc1nc2ccccc2[nH]c1=O)c1ccc(Cl)cc1 | 52.4% (active)
88 | Cc1ccc2[nH]c(=O)c(CC(=O)O)c(-c3ccccc3)c2c1 | -1.99%
89 | O=C1Nc2ccccc2/C1=C/c1ccnc2ccccc12 | -1.13%
90 | CCC1C/C(=C/c2cccs2)C(=O)/C(=C/c2cccs2)C1 (stereo not given) | 14.5%
